Assay results taken from PubChem BioAssay (NCATS).
Values without a mark were called inactive. Results filed as inconclusive are left out. A call without a number means that no potency is given here. Calls of active or inactive are those of the source. Unless noted, calls come from the whole dose curve; as a rule, active = well fitted curve in the direction sought with a large enough effect; inconclusive = small, poorly fitted or top-dose-only effect, or another doubt; inactive = no such curve, though single readings can be large; an effect the other way counts as inactive or inconclusive.

Tests used:
[1] = qHTS to identify inhibitors of the type 1 interferon - major histocompatibility complex class I in skeletal muscle: primary screen against the NCATS LOPAC collection (AID 1347405);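 note: lytic HiBiT luminescence reporting HLA-B protein level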
How it was run: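 Luminescence from HiBiT fused to endogenous HLA-B in CRISPR-engineered human myoblasts served as the read-out. Cells received 4.0 ng/ml IFN-beta plus compound (seven concentrations, 1:4.3 steps, highest 46 uM final) for 24 hrs before lytic detection.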

[2] = qHTS to identify inhibitors of the type 1 interferon - major histocompatibility complex class I in skeletal muscle: primary screen against the NCATS Pharmaceutical Collection (AID 1347407);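 note: luminescence of HiBiT knocked into endogenous HLA-B as interferon-induced MHC class I level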
How it was run: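 Compounds […] were added to CRISPR-engineered HLA-B-HiBiT C25cl48 human myoblasts with 4.0 ng/ml IFN-beta. After 24 hrs at 37 C, cells were lysed and HiBiT luminescence measured.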

[3] = qHTS for inhibitors of adenylyl cyclases using a fission yeast platform: a pilot screen against the NCATS LOPAC library (AID 1347410)
How it was run: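 GFP from fbp1-GFP reporter, read by Acumen laser cytometry, indicates AC inhibition in fission yeast expressing AC9, GNAS and PDE4D2. Cells grown 18 h in the dark at 30C with compounds, final up to 57 uM.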

[4] = target: Protein phosphatase 1D (Homo sapiens) (UniProt O15297); experiment: RapidFire Mass Spectrometry qHTS Assay for Modulators of WT P53-Induced Phosphatase 1 (WIP1) (AID 1347424);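 note: amount of dephosphorylated VEPPL-S-QETFS peptide product formed by WIP1; series mostly up to about 63 µM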
Chain of Protein phosphatase 1D (Homo sapiens) (O15297 whole entry, looked up): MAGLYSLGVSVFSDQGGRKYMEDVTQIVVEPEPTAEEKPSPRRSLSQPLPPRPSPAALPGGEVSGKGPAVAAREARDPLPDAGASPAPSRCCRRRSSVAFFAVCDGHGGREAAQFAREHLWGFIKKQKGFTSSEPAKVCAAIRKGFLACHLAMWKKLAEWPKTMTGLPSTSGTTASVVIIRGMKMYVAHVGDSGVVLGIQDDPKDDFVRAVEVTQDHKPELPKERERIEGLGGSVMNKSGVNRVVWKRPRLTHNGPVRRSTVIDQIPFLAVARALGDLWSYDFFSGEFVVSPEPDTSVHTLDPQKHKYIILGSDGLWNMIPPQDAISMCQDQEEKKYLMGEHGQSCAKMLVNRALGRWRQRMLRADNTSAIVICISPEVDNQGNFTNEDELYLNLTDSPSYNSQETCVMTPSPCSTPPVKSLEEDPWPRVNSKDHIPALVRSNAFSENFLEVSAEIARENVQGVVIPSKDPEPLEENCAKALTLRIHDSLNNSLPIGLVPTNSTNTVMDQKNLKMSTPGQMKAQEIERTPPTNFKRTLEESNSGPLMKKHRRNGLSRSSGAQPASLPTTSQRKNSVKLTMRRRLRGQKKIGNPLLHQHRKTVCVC
How it was run: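 10 nM WIP1 + cpd, 1 h RT; + 2 uM VEPPL-pS-QETFS, 5 min RT; stop 0.5% formic acid; labelled product standard 1 uM; RapidFire MS. Buffer 50 mM Tris pH 7.5, 30 mM MgCl2, 1 mM TCEP.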

[5] = target: Protein phosphatase 1D (Homo sapiens) (UniProt O15297); experiment: Rhodamine-PBP qHTS Assay for Modulators of WT P53-Induced Phosphatase 1 (WIP1) (AID 1347425)
How it was run: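 WIP1 (5 nM final) was preincubated with compound for 1 hour at room temperature. It then dephosphorylated 10 uM VEPPL-pS-QETFS peptide in Tris-HCl pH 7.5 with 30 mM MgCl2. Released Pi was detected by 10 uM Rh-PBP fluorescence (ex 525/em 598 nm) read at 1-min intervals for 11 min, as delta f1 - f0.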

[6] = Validation qHTS assay for inhibitors of Activation Induced Cytidine Deaminase (AID): UDG Counterscreen signal (AID 1347427)
How it was run: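 Counterscreen read of UDG activity (2 U/mL, 4/3x) in the FRET deamination format with AID (1 uM, 4/3x), DJC20/DJC23 substrates (250 nM, 4x), 4 h at room temperature. NaOH stop, fluorescence at 560 ex/665 em.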

[7] = Primary qHTS for inhibitors of La Crosse Virus (LACV) - induced cell death in SH-SY5Y cells (AID 1508616);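 note: top concentration of the series differs between compounds; higher means more rescue of cells from virus-induced death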
How it was run: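 Protection against LACV-induced cell death is scored in SH-SY5Y cells exposed to compounds and virus (0.01 MOI) for 6 days. Data normalized to virus-infected DMSO wells and virus-free DMSO wells.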

[8] = target: Calcium and integrin-binding protein 1 (Homo sapiens) (UniProt Q99828); experiment: Validation qHTS for Identification of Calcium Integrin Binding protein 1 (CIB1) Competitor (AID 1508618)
Chain of Calcium and integrin-binding protein 1 (Homo sapiens) (Q99828 whole entry, looked up): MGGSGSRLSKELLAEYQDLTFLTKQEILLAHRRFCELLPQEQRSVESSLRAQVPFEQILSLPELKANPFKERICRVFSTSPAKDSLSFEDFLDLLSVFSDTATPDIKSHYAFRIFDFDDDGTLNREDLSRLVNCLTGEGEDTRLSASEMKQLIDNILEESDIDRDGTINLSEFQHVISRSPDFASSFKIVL
How it was run: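 Fluorescence polarization with 1 uM CIB1-GST and 100 nM FITC-alphaIIb peptide in HEPES pH 7.4, NaCl, 5 mM CaCl2, Tween20. Compounds at up to 114 uM final, preincubated with protein 15 min; read after 15 min more at RT.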

[9] = target: Calcium and integrin-binding protein 1 (Homo sapiens) (UniProt Q99828); experiment: Primary qHTS for Identification of Calcium Integrin Binding Protein 1 (CIB1) Competitor (AID 1508620);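 note: GST tagged CIB1 binding a fluorescein labelled alphaIIb integrin peptide tracer; top concentration of the series differs between compounds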
How it was run: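 CIB1-GST (1 uM final) and compound incubated 15 min at room temperature before adding FITC-alphaIIb peptide tracer (100 nM final). Competition for binding read by fluorescence polarization (ex 480, em 540) after another 15 min at room temperature.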

[10] = Primary qHTS for small molecule stabilizers of the endoplasmic reticulum resident proteome: Secreted ER Calcium Modulated Protein (SERCaMP) assay (AID 1508630)
How it was run: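 GLuc-SERCaMP-expressing SH-SY5Y cells, pretreated 16 h with compound, are challenged with thapsigargin to empty ER calcium stores; after 4 h, coelenterazine is added directly to the medium and luminescence is imaged.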

[11] = A High-Content qHTS Against Drug Library for the Identification of Small Molecules that Inhibit DYT1 Early Onset Primary Dystonia-Associated Cell Pathology (AID 1645839; calls by dose curve; note: series mostly up to about 46 µM)
How it was run: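 In this high-content image screen, delE TorsinA mislocalization in inducible Flp-In 293 cells is scored as %pathology, with cell count serving as the counterscreen. Compound exposure lasts 48 h under tetracycline induction in reduced-serum medium.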

[12] = target: Cytochrome P450 2D6 (Homo sapiens) (UniProt P10635); experiment: Cytochrome P450 family 2 subfamily D member 6 (CYP2D6) small molecule antagonists: luciferase biochemical (cell-free) qHTS assay (AID 1645840; active = well fitted curve in the direction sought with a large enough effect in the repeat runs; an effect the other way counts as inactive or inconclusive; note: nearly all actives have a fitted effect of over 55% in size; note: potency is the fitted concentration of half-maximal effect; for activity change, negative = inhibition: series mostly up to about 57 µM)
Chain of Cytochrome P450 2D6 (Homo sapiens) (P10635 whole entry, looked up): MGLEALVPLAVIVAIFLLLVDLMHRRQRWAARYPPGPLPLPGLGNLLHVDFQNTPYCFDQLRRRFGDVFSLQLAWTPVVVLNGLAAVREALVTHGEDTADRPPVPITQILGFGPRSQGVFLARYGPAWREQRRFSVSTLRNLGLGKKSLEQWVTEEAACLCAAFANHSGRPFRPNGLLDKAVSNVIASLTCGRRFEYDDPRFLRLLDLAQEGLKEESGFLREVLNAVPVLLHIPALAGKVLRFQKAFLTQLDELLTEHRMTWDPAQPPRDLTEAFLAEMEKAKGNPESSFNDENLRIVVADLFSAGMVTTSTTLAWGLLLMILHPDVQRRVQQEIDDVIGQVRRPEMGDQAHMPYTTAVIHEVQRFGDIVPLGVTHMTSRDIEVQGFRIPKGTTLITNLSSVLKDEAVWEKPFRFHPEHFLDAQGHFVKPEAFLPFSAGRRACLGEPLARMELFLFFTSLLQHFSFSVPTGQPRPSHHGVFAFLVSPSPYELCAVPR
How it was run: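 P450-Glo luminescent screen: recombinant CYP2D6 enzyme–proluciferin substrate mix preincubated with compound 10 min at room temperature, then NADPH regeneration added for 1 h at room temperature. Detection reagent added for 20 min; luciferin light read as relative luminescence units.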

[13] = target: Cytochrome P450 2C9 (Homo sapiens) (UniProt P11712); experiment: Cytochrome P450 family 2 subfamily C member 9 (CYP2C9) small molecule antagonists: luciferase biochemical (cell-free) qHTS assay (AID 1645842; active = well fitted curve in the direction sought with a large enough effect in the repeat runs; an effect the other way counts as inactive or inconclusive; note: nearly all actives have a fitted effect of over 55% in size; note: potency is the fitted concentration of half-maximal effect; for activity change, negative = inhibition: series mostly up to about 57 µM)
Chain of Cytochrome P450 2C9 (Homo sapiens) (P11712 whole entry, looked up): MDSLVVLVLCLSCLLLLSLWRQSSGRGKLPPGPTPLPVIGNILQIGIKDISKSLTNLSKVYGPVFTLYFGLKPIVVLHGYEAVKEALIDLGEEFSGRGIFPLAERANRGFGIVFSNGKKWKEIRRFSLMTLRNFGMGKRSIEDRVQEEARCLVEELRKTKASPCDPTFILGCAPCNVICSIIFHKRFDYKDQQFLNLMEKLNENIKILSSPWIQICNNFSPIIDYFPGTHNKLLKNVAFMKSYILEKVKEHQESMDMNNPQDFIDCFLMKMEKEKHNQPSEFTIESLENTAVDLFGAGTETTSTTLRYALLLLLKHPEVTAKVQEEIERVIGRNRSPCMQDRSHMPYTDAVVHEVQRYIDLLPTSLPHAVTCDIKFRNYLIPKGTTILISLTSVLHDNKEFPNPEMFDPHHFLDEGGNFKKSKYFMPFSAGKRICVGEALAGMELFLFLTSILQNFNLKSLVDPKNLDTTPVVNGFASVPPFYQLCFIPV
How it was run: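 Luminescence, after 20 min with luciferin detection reagent, reflected CYP2C9 turnover during a 1 h NADPH-driven reaction at 37C. Enzyme-substrate mix contained 0.4% bovine serum albumin and was preincubated with compound 10 min at room temperature.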

[14] = target: Papain (Carica papaya) (UniProt P00784); experiment: Primary qHTS assay for inhibitors of the protease papain (AID 1645873);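 note: papain turnover of Z-FR-AMC read as the AMC fluorescence gain over 10 min; series mostly up to about 50 µM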
Chain of Papain (Carica papaya) (P00784 whole entry, looked up): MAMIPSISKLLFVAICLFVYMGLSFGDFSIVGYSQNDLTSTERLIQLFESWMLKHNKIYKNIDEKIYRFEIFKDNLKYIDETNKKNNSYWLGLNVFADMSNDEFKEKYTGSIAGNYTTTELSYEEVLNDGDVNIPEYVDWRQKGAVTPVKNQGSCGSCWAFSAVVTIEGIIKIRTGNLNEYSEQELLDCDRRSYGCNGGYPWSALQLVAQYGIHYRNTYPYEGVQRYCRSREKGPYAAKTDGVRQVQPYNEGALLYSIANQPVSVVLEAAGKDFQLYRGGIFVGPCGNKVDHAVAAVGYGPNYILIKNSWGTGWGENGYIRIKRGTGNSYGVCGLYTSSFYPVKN

[15] = target: Single-stranded DNA cytosine deaminase (Homo sapiens) (UniProt Q9GZX7); experiment: Validation qHTS assay for inhibitors of Activation Induced Cytidine Deaminase (AID): AID signal (AID 1347429)
Chain of Single-stranded DNA cytosine deaminase (Homo sapiens) (Q9GZX7 whole entry, looked up): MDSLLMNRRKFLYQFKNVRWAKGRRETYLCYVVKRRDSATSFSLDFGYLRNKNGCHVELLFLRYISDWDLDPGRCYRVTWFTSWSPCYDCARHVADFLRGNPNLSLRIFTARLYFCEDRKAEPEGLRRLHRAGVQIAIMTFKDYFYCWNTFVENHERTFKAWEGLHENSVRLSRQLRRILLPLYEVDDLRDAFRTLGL
How it was run: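 Fluorescence at 540 nm excitation and 590 nm emission reports ssDNA cytosine deamination by AID, with UDG in the same well. Compound-treated reactions ran 4 hr at room temperature with DJC20/DJC23 substrate, followed by 30 min NaOH treatment.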

[16] = Counterscreen qHTS for small molecule stabilizers of the endoplasmic reticulum resident proteome: GLuc-NoTag assay (AID 1508627);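 note: SH-SY5Y cells given compound then 100 nM thapsigargin to empty ER calcium; series mostly up to about 76 µM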
How it was run: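 Luminescence of Gaussia luciferase secreted into the medium (coelenterazine, 0.07x final, unlysed cells) was the read-out. Human SH-SY5Y neuroblastoma cells constitutively secreting untagged GLuc received compound for 19 h, then 100 nM thapsigargin for 4 h.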

[17] = Cell Viability qHTS for small molecule stabilizers of the endoplasmic reticulum resident proteome (AID 1508629); details: cell viability counter-screen, 100 nM thapsigargin for final 4 h;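 note: human SH-SY5Y neuroblastoma cells carrying the GLuc-SERCaMP reporter; compound exposure about 46 h in total before the viability read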
[18] = target: Cytochrome P450 3A4 (Homo sapiens) (UniProt P08684); experiment: Cytochrome P450 family 3 subfamily A member 4 (CYP3A4) small molecule antagonists: luciferase qHTS assay (AID 1645841; active = well fitted curve in the direction sought with a large enough effect in the repeat runs; an effect the other way counts as inactive or inconclusive; note: nearly all actives have a fitted effect of over 45% in size)
Chain of Cytochrome P450 3A4 (Homo sapiens) (P08684 whole entry, looked up): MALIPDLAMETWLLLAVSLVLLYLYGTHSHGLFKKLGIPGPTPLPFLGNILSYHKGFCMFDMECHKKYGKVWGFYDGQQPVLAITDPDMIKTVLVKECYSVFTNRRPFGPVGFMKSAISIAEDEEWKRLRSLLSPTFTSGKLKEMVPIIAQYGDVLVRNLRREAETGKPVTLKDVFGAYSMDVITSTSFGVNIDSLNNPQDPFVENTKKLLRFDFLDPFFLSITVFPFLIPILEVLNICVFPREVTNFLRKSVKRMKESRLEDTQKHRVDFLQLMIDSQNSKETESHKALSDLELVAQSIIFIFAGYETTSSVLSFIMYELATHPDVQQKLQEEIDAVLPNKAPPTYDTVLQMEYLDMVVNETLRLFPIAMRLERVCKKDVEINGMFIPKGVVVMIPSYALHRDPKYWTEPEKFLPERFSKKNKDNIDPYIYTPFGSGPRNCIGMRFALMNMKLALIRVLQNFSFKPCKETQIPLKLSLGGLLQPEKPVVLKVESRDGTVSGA
How it was run: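 Luminescent CYP3A4 activity readout: compounds plus enzyme-substrate mix 10 min at room temperature, reaction started with NADPH regenerating system for 1 h, stopped with detection reagent, read after 20 min. Ketoconazole served as control.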

SMILES: CCn1cc(C(=O)O)c(=O)c2cc3c(cc21)OCO3
- Potency [1]: inactive
- Potency [2]: inactive
- outcome [3]: inactive
- Potency [4]: inactive
- outcome [5]: inactive
- outcome [6]: inactive
- Potency [7]: inactive
- outcome [8]: inactive
- Potency [9]: inactive
- Potency [10]: inactive
- Potency [11]: inactive
- Potency [12]: inactive
- Potency [13]: inactive

SMILES: CCCCCN(CCCCC)C(=O)C(CCC(=O)O)NC(=O)c1ccc(Cl)c(Cl)c1 (configuration not stated)
- Potency [1]: inactive
- Potency [2]: inactive
- outcome [3]: inactive
- Potency [4]: inactive
- outcome [6]: inactive
- Potency [7]: inactive
- Potency [9]: inactive
- Potency [10]: inactive
- Potency [13]: 1.38 µM (active)

SMILES: NCCCNCCSP(=O)(O)O
- Potency [1]: inactive
- activity change, negative = inhibition [2]: 3.17% [at 9.18 µM]
- outcome [3]: inactive
- activity change, negative = inhibition [4]: 0.628% [at 12.6 µM]
- activity change, negative = inhibition [5]: 1.47% [at 11.5 µM]
- outcome [6]: inactive
- Potency [7]: inactive
- outcome [8]: inactive
- Potency [9]: inactive
- Potency [10]: inactive
- activity change, negative = inhibition [12]: -0.206% [at 11.5 µM]
- activity change, negative = inhibition [13]: 13.8% [at 11.5 µM]
- Potency [14]: inactive

SMILES: CNC1(C)C2CCC(C2)C1(C)C (configuration not stated)
- Potency [1]: inactive
- Potency [2]: inactive
- outcome [3]: inactive
- outcome [5]: inactive
- outcome [6]: inactive
- Potency [15]: inactive
- Potency [7]: inactive
- outcome [8]: inactive
- Potency [9]: inactive
- Potency [10]: inactive
- Potency [11]: inactive
- Potency [12]: inactive
- Potency [13]: inactive
- Potency [14]: inactive

SMILES: C[N+](C)(C)CCOC(N)=O
- Potency [1]: inactive
- Potency [2]: inactive
- outcome [3]: inactive
- Potency [4]: inactive
- outcome [5]: inactive
- outcome [6]: inactive
- Potency [7]: inactive
- outcome [8]: inactive
- Potency [9]: inactive
- Potency [10]: inactive
- Potency [11]: inactive
- Potency [12]: inactive
- Potency [13]: inactive
- Potency [14]: inactive

SMILES: c1cc(CN2CCCCC2)cc(OCCCNc2nc3ccccc3s2)c1
- Potency [1]: inactive
- Potency [2]: inactive
- outcome [3]: inactive
- outcome [5]: inactive
- outcome [6]: inactive
- Potency [15]: inactive
- Potency [7]: inactive
- outcome [8]: inactive
- Potency [9]: inactive
- Potency [16]: inactive
- max response [17]: -7.44%
- Potency [12]: 1.74 µM (active)
- Potency [13]: inactive
- Potency [14]: inactive

SMILES: CCN(CC)CCNC(=O)c1cc(S(C)(=O)=O)ccc1OC
- Potency [1]: inactive
- Potency [2]: inactive
- outcome [3]: inactive
- outcome [5]: inactive
- outcome [6]: inactive
- Potency [15]: inactive
- Potency [7]: inactive
- outcome [8]: inactive
- Potency [9]: inactive
- Potency [10]: inactive
- Potency [13]: inactive
- Potency [14]: inactive

SMILES: N[C@@H](COP(=O)(O)O)C(=O)O
- Potency [1]: inactive
- Potency [2]: inactive
- outcome [3]: inactive
- Potency [4]: inactive
- outcome [6]: inactive
- Potency [15]: inactive
- Potency [7]: inactive
- outcome [8]: inactive
- Potency [9]: inactive
- Potency [10]: inactive
- Potency [11]: inactive
- Potency [12]: inactive
- outcome [18]: inactive
- Potency [13]: inactive
- Potency [14]: inactive

SMILES: CN(C)CCN(Cc1cccs1)c1ccccn1
- Potency [1]: inactive
- Potency [2]: inactive
- outcome [3]: inactive
- Potency [4]: inactive
- outcome [5]: inactive
- outcome [6]: inactive
- Potency [7]: inactive
- outcome [8]: inactive
- Potency [9]: inactive
- Potency [10]: inactive
- Potency [11]: inactive
- Potency [13]: inactive
- Potency [14]: inactive
